The values that follow come from PubChem BioAssay (EPA / NIEHS).

Calls of active or inactive are those of the source. Rule for the calls: active = hit-call score of the fitted dose curve at least 0.9, where 1 is the maximum; inactive = score below 0.9.

What is called AC50 is the concentration at which the activity in the assay is half-maximal.

What all share (conditions): mRNA level, 48 h; actives raise or lower the signal
Read-out in assay [1]: Bcl-2 (BAX) gene, BAX (gene 581)
In words: LTEA_HepaRG_BAX: Life Technologies and Expression Analysis (LTEA) Assay for Bcl-2 (BAX) gene using HepaRG (AID 2283470). The method in brief: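 HepaRG (human liver), 48 h exposure, duplicate wells. 8-pt curve, half-log from 100 uM, 0.5% DMSO. BAX transcript by TaqMan qRT-PCR; ACTB/GAPDH/POLR2A normalization; gain or loss vs DMSO baseline.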

Read-out in assay [2]: adenosine kinase (ADK) gene, ADK (gene 132)
Put plainly: LTEA_HepaRG_ADK: Life Technologies and Expression Analysis (LTEA) Assay for adenosine kinase (ADK) gene using HepaRG (AID 2283471). The method in brief: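 ADK expression quantified by qRT-PCR, normalised to three housekeeping genes, after 48 h exposure of HepaRG cells to eight concentrations (top 100 uM, half-log steps, duplicate, 0.5% DMSO). Up- or down-regulation fitted relative to vehicle.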

Read-out in assay [3]: Alpha-fetoprotein (AFP) gene, AFP (gene 174)
Put plainly: LTEA_HepaRG_AFP: Life Technologies and Expression Analysis (LTEA) Assay for Alpha-fetoprotein (AFP) gene using HepaRG (AID 2283472). The method in brief:
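HepaRG, single lot; 48 h post-plating -> serum-free induction medium; cpd 8-pt, 100 uM top, half-log, 0.5% DMSO, duplicate, 48 h. RNA -> qRT-PCR AFP, norm ACTB/GAPDH/POLR2A. Bidirectional fit vs DMSO.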

Read-out in assay [4]: Apoptosis regulator Bcl-2 (Homo sapiens) (UniProt P10415)
Put plainly: LTEA_HepaRG_BCL2: Life Technologies and Expression Analysis (LTEA) Assay for Bcl-2 gene using HepaRG (AID 2283475). In short, it runs like this: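 HepaRG, plated 48 h then switched to serum-free induction medium; dosed 48 h, 8 conc. (max 100 uM, half-log steps), duplicate, 0.5% DMSO. Lysis in RLT, RNA isolated, TaqMan qRT-PCR for BCL2; ACTB/GAPDH/POLR2A normalisation; bidirectional fit vs DMSO.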

Read-out in assay [5]: Bcl-2 (BID) gene, BID (gene 637)
Put plainly: LTEA_HepaRG_BID: Life Technologies and Expression Analysis (LTEA) Assay for Bcl-2 (BID) gene using HepaRG (AID 2283476). In short, it runs like this: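 Transcript levels of BID, measured by qRT-PCR and normalized to three housekeeping genes, were fitted bidirectionally against DMSO controls. Cells were HepaRG, dosed 48 h at up to 100 uM.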

Read-out in another assay: Caspase-3 (Homo sapiens) (UniProt P42574)
Put plainly: LTEA_HepaRG_CASP3: Life Technologies and Expression Analysis (LTEA) Assay for cysteine-aspartic acid protease (CASP3) using HepaRG (AID 2283477). In short, it runs like this:
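Differentiated HepaRG cells, plated 48 h, were treated in duplicate in serum-free induction medium for 48 h with eight half-log concentrations up to 100 uM in 0.5% DMSO. CASP3 mRNA measured by qRT-PCR, normalized to ACTB, GAPDH, POLR2A.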

Read-out in assay [6]: Cytochrome P450 (CYP1A2), CYP1A2 (gene 1544)
In words: LTEA_HepaRG_CYP1A2: Life Technologies and Expression Analysis (LTEA) Assay for Cytochrome P450 (CYP1A2) using HepaRG (AID 2283479). The method in brief:
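Differentiated human HepaRG cells in serum-free induction medium exposed 48 hours in duplicate to 8 half-log concentrations from 100 uM, 0.5% DMSO. CYP1A2 mRNA quantified by qRT-PCR, normalized to ACTB, GAPDH and POLR2A; bidirectional fitting versus DMSO.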

Read-out in assay [7]: cysteine-aspartic acid protease (CASP8), CASP8 (gene 841)
In words: LTEA_HepaRG_CASP8: Life Technologies and Expression Analysis (LTEA) Assay for cysteine-aspartic acid protease (CASP8) using HepaRG (AID 2283480). The method in brief: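 Differentiated HepaRG cells in serum-free induction medium, 48 h exposure, eight-point half-log series from 100 uM in 0.5% DMSO, duplicates. CASP8 mRNA by qRT-PCR, normalized to ACTB, GAPDH, POLR2A; bidirectional fit versus DMSO.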

Read-out in assay [8]: Cytochrome P450 (CYP2B6), CYP2B6 (gene 1555)
Put plainly: LTEA_HepaRG_CYP2B6: Life Technologies and Expression Analysis (LTEA) Assay for Cytochrome P450 (CYP2B6) using HepaRG (AID 2283481). In short, it runs like this:
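Differentiated human HepaRG cells in serum-free induction medium, dosed in duplicate for 48 h over 8 half-log concentrations topping at 100 uM (0.5% DMSO). CYP2B6 mRNA measured by TaqMan qRT-PCR, normalized to ACTB, GAPDH, POLR2A; bidirectional fit versus DMSO.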

Read-out in assay [9]: Cytochrome P450 2C19 (Homo sapiens) (UniProt P33261)
Put plainly: LTEA_HepaRG_CYP2C19: Life Technologies and Expression Analysis (LTEA) Assay for CYP2C19 using HepaRG (AID 2283482). In short, it runs like this:
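Differentiated HepaRG cells in serum-free induction medium exposed 48 h in duplicate, 8 concentrations from 100 uM by half-log steps in 0.5% DMSO. CYP2C19 mRNA measured by TaqMan qRT-PCR, normalized to ACTB, GAPDH, POLR2A. Bidirectional fit versus DMSO.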

Read-out in a further assay: CYP2C8 (gene 1558)
In words: LTEA_HepaRG_CYP2C8: Life Technologies and Expression Analysis (LTEA) Assay for CYP2C8 using HepaRG (AID 2283483). In short, it runs like this: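 Differentiated HepaRG cells in serum-free induction medium exposed 48 h in duplicate to 8 half-log concentrations from 100 uM in 0.5% DMSO. CYP2C8 mRNA by qRT-PCR normalized to ACTB, GAPDH, POLR2A; bidirectional fit versus DMSO.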

Read-out in a further assay: CYP2C9 (gene 1559)
In words: LTEA_HepaRG_CYP2C9: Life Technologies and Expression Analysis (LTEA) Assay for CYP2C9 using HepaRG (AID 2283484). In short, it runs like this:
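Differentiated human HepaRG cells in serum-free induction medium were exposed 48 h to chemicals in 8-point half-log series from 100 uM (0.5% DMSO), in duplicate. CYP2C9 mRNA was measured by qRT-PCR, normalized to ACTB/GAPDH/POLR2A, with bidirectional fitting versus DMSO.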

Read-out in another assay: CYP2E1 (gene 1571)
Put plainly: LTEA_HepaRG_CYP2E1: Life Technologies and Expression Analysis (LTEA) Assay for CYP2E1 using HepaRG (AID 2283485). In short, it runs like this:
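Human liver line HepaRG, plated 48 h, then serum-free induction medium + chemical x 48 h; 8-pt CRC from 100 uM, half-log, 0.5% DMSO, n=2. Readout: CYP2E1 mRNA qRT-PCR vs ACTB/GAPDH/POLR2A; bidirectional fit vs DMSO.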

Read-out in another assay: CYP4A11 (gene 1579)
In words: LTEA_HepaRG_CYP4A11: Life Technologies and Expression Analysis (LTEA) Assay for CYP4A11 using HepaRG (AID 2283486). The method in brief:
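Differentiated HepaRG cells, 48 h after plating, exposed in duplicate for 48 h to 8 half-log concentrations up to 100 uM in 0.5% DMSO in serum-free induction medium. CYP4A11 mRNA measured by TaqMan qRT-PCR, normalized to ACTB, GAPDH and POLR2A.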

Read-out in assay [10]: DNA damage-inducible transcript 3 (DDIT3), DDIT3 (gene 1649)
Put plainly: LTEA_HepaRG_DDIT3: Life Technologies and Expression Analysis (LTEA) Assay for DNA damage-inducible transcript 3 (DDIT3) using HepaRG (AID 2283488). The method in brief: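 HepaRG plated 48 h, switched to serum-free induction medium, dosed 48 h (100 uM top, half-log, 8 pts, 0.5% DMSO, n=2); RNA isolated; DDIT3 by qRT-PCR; bidirectional curve fit vs DMSO.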

Read-out in assay [11]: Pro-epidermal growth factor (Homo sapiens) (UniProt P01133)
Put plainly: LTEA_HepaRG_EGF: Life Technologies and Expression Analysis (LTEA) Assay for Epidermal growth factor (EGF) using HepaRG (AID 2283489). The method in brief: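 HepaRG cells (~100,000/well, 48 h pre-culture) exposed in duplicate for 48 h in serum-free induction medium to 8 half-log concentrations up to 100 uM in 0.5% DMSO. EGF mRNA by qRT-PCR, normalized to ACTB/GAPDH/POLR2A; bidirectional fit versus DMSO.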

Read-out in assay [12]: Apolipoprotein A-V (APOA5) gene, APOA5 (gene 116519)
In words: LTEA_HepaRG_APOA5: Life Technologies and Expression Analysis (LTEA) Assay for Apolipoprotein A-V (APOA5) gene using HepaRG (AID 2283474). The method in brief: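 Differentiated HepaRG cells in serum-free induction medium, exposed 48 h in duplicate to eight half-log concentrations topping at 100 uM (0.5% DMSO). APOA5 mRNA by Fluidigm TaqMan qRT-PCR, normalized to ACTB, GAPDH and POLR2A; bidirectional fit versus DMSO.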

Read-out in assay [13]: Cytochrome P450 (CYP24A1), CYP24A1 (gene 1591)
In words: LTEA_HepaRG_CYP24A1: Life Technologies and Expression Analysis (LTEA) Assay for Cytochrome P450 (CYP24A1) using HepaRG (AID 2283478). In short, it runs like this: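 HepaRG cells plated 48 h, then exposed in duplicate in serum-free induction medium for 48 h to 8-point half-log series from 100 uM in 0.5% DMSO. CYP24A1 mRNA by Fluidigm qRT-PCR, normalized to ACTB, GAPDH, POLR2A; bidirectional fit versus DMSO.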

Chain of Cytochrome P450 2C19 (Homo sapiens) (P33261 whole entry, looked up): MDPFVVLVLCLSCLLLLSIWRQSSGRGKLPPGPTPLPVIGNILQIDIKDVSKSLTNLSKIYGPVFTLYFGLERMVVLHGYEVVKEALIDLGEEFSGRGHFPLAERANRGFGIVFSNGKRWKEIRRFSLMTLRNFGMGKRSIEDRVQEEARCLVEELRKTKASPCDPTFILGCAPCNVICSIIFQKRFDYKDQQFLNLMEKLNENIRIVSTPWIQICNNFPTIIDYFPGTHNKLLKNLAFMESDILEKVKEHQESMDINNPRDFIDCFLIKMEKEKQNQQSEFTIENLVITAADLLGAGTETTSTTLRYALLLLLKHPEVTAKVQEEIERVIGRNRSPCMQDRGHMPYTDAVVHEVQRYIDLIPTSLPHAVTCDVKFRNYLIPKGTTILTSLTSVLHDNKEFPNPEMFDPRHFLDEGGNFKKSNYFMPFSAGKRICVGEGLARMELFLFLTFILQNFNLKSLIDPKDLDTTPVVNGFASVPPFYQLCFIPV
Chain of Apoptosis regulator Bcl-2 (Homo sapiens) (P10415 whole entry, looked up): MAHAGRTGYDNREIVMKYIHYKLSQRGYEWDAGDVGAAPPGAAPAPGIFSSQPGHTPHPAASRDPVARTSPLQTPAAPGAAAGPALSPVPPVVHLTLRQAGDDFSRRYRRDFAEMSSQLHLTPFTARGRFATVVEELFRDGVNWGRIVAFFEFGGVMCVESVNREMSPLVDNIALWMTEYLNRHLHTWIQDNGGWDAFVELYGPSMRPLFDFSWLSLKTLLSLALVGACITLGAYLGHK
Chain of Caspase-3 (Homo sapiens) (P42574 whole entry, looked up): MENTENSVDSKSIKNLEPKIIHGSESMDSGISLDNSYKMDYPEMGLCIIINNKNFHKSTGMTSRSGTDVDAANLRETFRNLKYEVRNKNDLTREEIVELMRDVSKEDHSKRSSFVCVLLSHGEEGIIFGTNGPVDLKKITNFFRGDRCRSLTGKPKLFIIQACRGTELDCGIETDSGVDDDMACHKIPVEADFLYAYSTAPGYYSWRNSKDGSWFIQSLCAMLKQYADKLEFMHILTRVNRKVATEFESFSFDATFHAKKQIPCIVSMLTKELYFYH

Consider `CCCCCCCCCCCCO`, for which the call (in [1]; in assay [2]; in assay [3]; in assay [4]; in [5]; in the assay with Caspase-3 (Homo sapiens)) was inactive. For the same molecule, the call (in assay [6]; in assay [7]; in assay [8]; in assay [9]; in the assay with CYP2C8 (gene 1558); with CYP2C9 (gene 1559)) was inactive. Also, the molecule was called inactive (with CYP2E1 (gene 1571); with CYP4A11 (gene 1579); in assay [10]; in assay [11]).

As for `O=C(O)c1ccccc1C(=O)OCc1ccccc1`, the result in assay [1], in assay [2], in assay [3], in [12], in assay [4] and in assay [5] was inactive. For the same molecule, the molecule was classed as inactive (with Caspase-3 (Homo sapiens); in assay [13]; in assay [6]; in assay [7]; in assay [8]; in assay [9]). In addition, the molecule was classed as inactive (with CYP2C8 (gene 1558); in the assay with CYP2C9 (gene 1559); in the assay with CYP2E1 (gene 1571); in assay [10]; in assay [11]). Also, the AC50 in the assay with CYP4A11 (gene 1579) was 26.2 µM (active).

In the case of `CCO[Si](CCCNC(N)=O)(OCC)OCC`, the molecule was called inactive (in [1]; in assay [2]; in assay [3]; in assay [4]; in assay [5]; in the assay with Caspase-3 (Homo sapiens)). Further, the molecule was classed as inactive (in assay [7]; in [8]; in assay [9]; with CYP2C8 (gene 1558); with CYP2C9 (gene 1559); with CYP2E1 (gene 1571)). For the same molecule, the result (with CYP4A11 (gene 1579); in assay [10]; in assay [11]) was inactive.

As to `COc1cc(C(=O)NC2CCN(C)CC2)ccc1Nc1ncc2c(n1)N(C1CCCC1)CC(F)(F)C(=O)N2C`, the molecule was called inactive (in assay [1]; in assay [2]; in assay [3]; in assay [4]; in the assay with CYP2C8 (gene 1558); in [11]). The AC50 in assay [5] is 4.65 µM (active); with Caspase-3 (Homo sapiens), 11.1 µM (active); in assay [6] it was 4.65 µM (active); in assay [7], 16.2 µM (active); in [8], 0.151 µM (active); in assay [9], 4.65 µM (active). The AC50 in the assay with CYP2C9 (gene 1559) was 3.9 µM (active); with CYP2E1 (gene 1571) it was 22.9 µM (active); in the assay with CYP4A11 (gene 1579) it was 3.34 µM (active); in assay [10] it was 83 µM (active).
